# MOR-DOR inv ag = mu-delta opioid heterodimer inverse agonism. inhibition, % at 9.3 µM. hit rate 0.21% among 340,000. AID 504357. cell-based MOR-DOR heterodimer luminescence. P35372+P41143; in the data active = inhibition above about 22%, passing the limit was not always enough;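 note: 0% = cells with DMSO and 100% = wells without cells with DMSO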
# Target sequence (P35372 whole entry, looked up): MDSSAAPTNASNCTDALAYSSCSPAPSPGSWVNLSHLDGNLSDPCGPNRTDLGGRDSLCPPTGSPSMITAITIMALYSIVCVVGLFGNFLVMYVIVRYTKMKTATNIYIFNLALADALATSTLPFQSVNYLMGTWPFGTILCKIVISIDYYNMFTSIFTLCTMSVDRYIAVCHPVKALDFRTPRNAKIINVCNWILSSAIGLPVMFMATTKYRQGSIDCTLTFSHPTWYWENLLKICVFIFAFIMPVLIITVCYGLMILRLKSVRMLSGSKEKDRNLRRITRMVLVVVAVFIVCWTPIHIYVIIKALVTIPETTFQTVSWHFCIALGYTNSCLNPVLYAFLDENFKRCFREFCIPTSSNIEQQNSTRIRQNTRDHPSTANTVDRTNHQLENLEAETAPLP
# Target sequence (P41143 whole entry, looked up): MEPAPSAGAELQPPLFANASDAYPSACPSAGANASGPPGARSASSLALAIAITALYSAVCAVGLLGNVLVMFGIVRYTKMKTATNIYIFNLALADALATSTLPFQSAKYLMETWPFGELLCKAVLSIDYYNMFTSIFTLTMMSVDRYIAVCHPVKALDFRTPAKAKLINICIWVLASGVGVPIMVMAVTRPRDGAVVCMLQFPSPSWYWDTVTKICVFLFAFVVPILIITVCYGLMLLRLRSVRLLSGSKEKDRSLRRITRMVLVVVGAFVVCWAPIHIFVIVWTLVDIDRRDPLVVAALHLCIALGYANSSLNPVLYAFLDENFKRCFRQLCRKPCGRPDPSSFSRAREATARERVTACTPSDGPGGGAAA
# HTR5A ag ctr = activates human HTR5A in OPRM1-OPRD1 agonist counter-screen. HTR5A agonist assay, luminescence, cell-based. P47898. activation, % at 9.3 µM. hit rate 0.61% among 340,000; in the data active = activation mostly above about 9.5%, no sharp cut-off; inactive = mostly below about 7.6%;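 note: 0% = cells with vehicle only and 100% = reference agonist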
# HTR5A inv ag = HTR5A inverse agonism, opioid heterodimer counter-screen; P47898; HTR5A cell line, luminescence; inhibition, % at 9.3 µM; hit rate 0.083% among 340,000; in the data active = inhibition mostly above about 23%, no sharp cut-off; inactive = mostly below about 18%;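 note: 0% = cells with DMSO and 100% = no-cell wells with DMSO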
# OPRM1-OPRD1 ag = agonists of human mu-delta opioid receptor heterodimerization; P35372+P41143; cells, OPRM1-OPRD1 heterodimerization, luminescence; activation, % at 9.3 µM; hit rate 0.3% among 340,000; AID 504326; in the data active = activation above about 18%;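 note: 0% = vehicle-treated cells and 100% = reference agonist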
# * hit, by the source's call; i = inactive. Rows were chosen to be rich in hits. Some 1.1% of all compounds tested hit in one or more screens of this group.
SMILES,MOR-DOR inv ag,HTR5A ag ctr,HTR5A inv ag,OPRM1-OPRD1 ag
COc1ccc(C2/C(=C(\O)c3ccc4c(c3)OCCO4)C(=O)C(=O)N2CCCn2ccnc2)cc1 (centres undefined),17,11*,-2,-3
COc1ccc2oc(C(=O)NC3(C)CCS(=O)(=O)C3)c(C)c2c1 (centres undefined),-7,4,-6,1
CCOC(=O)C1CCCN(C(=O)C2c3ccccc3Oc3ccccc32)C1 (centres undefined),2,12*,14,0
COc1ccc(OC)c(NC(=O)CCOc2cccc(C)c2)c1,-37,7,-21,6
CC(=O)Nc1ccc(NC(=O)CSc2nnc(-c3cccs3)n2C)cc1,-8,7,-20,1
CCCCCCCCCCCCCCCC[N+](C)(C)Cc1ccc(F)cc1,-17,11*,-42,3
NC(CSC1(c2cccc3ccccc23)c2ccccc2-c2ccccc21)C(=O)O (centres undefined),-19,2,-6,4
CC(=O)N(c1ccccc1)C1CCCC1,13,1,8,-2
O=C1CC(c2ccc(F)cc2)Cc2nc(N3CCOCC3)ncc21 (centres undefined),11,1,5,-3
O=C(Nc1ccccc1Cl)C(Cl)C(=O)c1ccccc1 (centres undefined),52*,-5,12,-10
CC1OC(CC(=O)O)CC2=C1C(=O)c1c(O)cccc1C2=O (centres undefined),-130,-5,21,30*
CC(=O)c1c(O)c2ccccc2n(Cc2ccccc2)c1=O,-12,2,-9,2
Cc1cc(-n2c(SCC(=O)NCc3cccs3)nc3n[nH]c(C)c3c2=N)ccc1Cl,-12,12*,-23,2
Cc1nc([N+](=O)[O-])cn1CC(=O)c1ccc(OC(F)(F)F)cc1,9,5,-17,-2
Cc1cc(CNC(=O)COc2ccc(F)cc2)c2ccccc2n1,8,11*,-5,-1
Cc1ccc(NC(=O)CNCc2ccccc2)c(Br)c1,-17,0,0,4
Cc1cccc2c1NC(=O)C2(c1ccc(O)cc1)c1ccc(O)cc1,i,44*,-107,124*
Cc1ccc(OCCC(=O)OCC(=O)Nc2ccc3c(c2)OCCO3)cc1,3,-6,15,0
CCOC(=O)C1=C(O)/C(=C/c2ccc(CNC(=O)C(=O)Nc3ccc(C)cc3)o2)N=C1C,-2,14*,-6,0
COc1ccccc1OCCC(=O)OCC(=O)Nc1ccc2c(c1)OCCO2,18,8.6*,-35,-3
O=C(NCc1ccccc1)C1CCN(S(=O)(=O)c2cc([N+](=O)[O-])ccc2Cl)CC1,-75,4,8,11
Nc1nccnc1C(=O)OCC(=O)NC1CCCc2ccccc21 (centres undefined),3,-5,14,-1
O=C1CC(c2cccc(Cl)c2)Cc2nc(N3CCOCC3)ncc21 (centres undefined),2,13*,13,0
COc1ccc(C(=O)n2cnc3ccccc32)cc1[N+](=O)[O-],12,-1,4,-2
CN(Cc1ccccc1)C(=O)C1CCN(S(=O)(=O)c2cc([N+](=O)[O-])ccc2Cl)CC1,-63,13*,-32,13
SMILES,MOR-DOR inv ag,HTR5A ag ctr,HTR5A inv ag,OPRM1-OPRD1 ag
CCC(C)NCCOCCOc1cc(C)c(Cl)c(C)c1 (centres undefined),-4,12*,4,1
CCCC(=O)Nc1ccc2c(c1)nc(CN1CCN(C(=O)OCC)CC1)n2CC,11,9.8*,-34,-2
CCOc1ccccc1NS(=O)(=O)c1ccc(OC)c(OC)c1,2,-1,15,0
COc1cc(Cl)c(C)cc1NC(=O)CNC(C)c1ccccc1OC (centres undefined),3,10*,9,-1
C=CCNC(=O)c1onc(CSc2ccc(F)c(F)c2)c1C(=O)NCC=C,-18,13*,-6,3
Cc1cccc(-c2cc3nc(-c4ccccc4)cc(N4CCC5(CC4)OCCO5)n3n2)c1,-4,12*,10,1
Cc1cc(CNC(=O)COc2ccccc2)c2ccccc2n1,3,6,-51,-1
CCC(C(=O)N1CCOCC1)n1c2ccccc2c2nc(=O)cc(C)n21 (centres undefined),2,0,-5,0
Cc1ccc(N=C2C(=O)Nc3ccc(C)c(Br)c32)cc1,67*,-8,28,-13
Cc1nn(C2CCS(=O)(=O)C2)c(C)c1CN(C)C(=O)c1cccc(Cl)c1 (centres undefined),13,-3,6,-3
Cc1ccsc1C(=O)Nc1cc(C(C)(C)C)nn1-c1ccccc1,-3,14*,22,1
CCOC(OCC)c1nc(N)[nH]c(=O)c1CCCCc1ccccc1,19,2,-6,-4
CCN(CC)c1ccc(/C=N/N2CCN(Cc3ccc(Cl)cc3)CC2)c(O)c1,13,13*,-39,-2
O=C(CC(Cc1ccccc1)C(=O)O)Nc1ccc(Cl)c(Cl)c1 (centres undefined),0,10.0*,-37,0
O=C(N/N=C/c1sc(=O)n(Cc2ccc(Br)cc2)c1Cl)c1ccco1,-133,26*,-87,27*
NC(=O)CSCc1c(Cl)cccc1Cl,11,13*,-20,-2
CCOC(=O)C(C)Oc1cccc2c(=O)n(CC(=O)NCc3ccc4c(c3)OCO4)ccc12 (centres undefined),6,12*,-19,-1
O=C(COc1ccc([N+](=O)[O-])cc1)Nc1ccccc1C(=O)NC1CC1,-8,5,-11,1
O=C(Nc1ccccc1Cl)c1ccccc1,8,-3,7,-2
CCCc1ccc2oc(C(=O)N3CCN(CCC(N)=O)CC3)c(C)c2c1,7,1,-3,-1
Cc1c(NC(=O)Nc2cccc(C#N)c2)c(=O)n(-c2ccccc2)n1C,17,1,-3,-4
COCCCNc1oc(/C=C/c2ccccc2)nc1C#N,5,-1,3,-1
O=C1CCC(C(=O)Nc2cccc(Oc3ccccc3)c2)=NN1,7,-3,8,-2
Cc1ccc(Nc2nc(-c3ccc(S(=O)(=O)N4CCCC4)cc3)cs2)cc1C,-9,10*,3,2
CCN1CCN(Cc2nc3ccc([N+](=O)[O-])cc3c(=O)n2-c2ccc(OC)cc2OC)CC1,2,3,-11,0
COCc1ccc(CN2CCCC(C(=O)Nc3ccccc3-c3ccc(OC)cc3)C2)o1 (centres undefined),6,-2,24,-1
COc1ccc(Nc2nc(S(=O)(=O)c3ccc(C)cc3)c(Cl)s2)cc1,-66,13*,-35,9
O=C(Nc1ccc(-c2nc3ccccc3[nH]2)cc1)c1ccc2c(c1)OCO2,-47,13*,9,10
COc1cccc(/C(O)=C2/C(=O)C(=O)N(CCN(C)C)C2c2ccc(Br)cc2)c1 (centres undefined),16,10*,-28,-3
COc1ccc(N2CCN(C(=O)C3CCN(S(=O)(=O)c4ccc5c(c4)oc(=O)n5C)CC3)CC2)cc1,8,-5,21,-1
